Experimental data as given in PubChem BioAssay (EPA / NIEHS).
Records with an inconclusive call do not appear. Activity calls are given as the source filed them. How the source made its calls, unless noted: active means hit-call score of the fitted dose curve at least 0.9, where 1 is the maximum; inconclusive means response in the unintended direction; inactive means score below 0.9.

How the values were obtained:
[1] = ATG_TCF_b_cat_CIS: Attagene CIS-FACTORIAL HepG2 Assay for human T-Cell-Factor with beta-catenin (TCF/b-cat) (AID 2282965; active means hit-call score of the fitted dose curve at least 0.9, where 1 is the maximum; inactive means score below 0.9); conditions: HepG2 TCF/beta-catenin cis-reporter transcription, actives raise or lower the signal
How it was run: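 HepG2 cells transiently transfected with multiple cis-promoter-regulated reporter transcription units, so endogenous transcription factor activity is measured. Reporter mRNA read 24 hours after dosing by RT-PCR, fluorescent labelling and capillary electrophoresis; bidirectional fitting against DMSO.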

[2] = ATG_TAL_CIS: Attagene CIS-FACTORIAL HepG2 Assay for human TAL Basal Promoter (AID 2282966; active means hit-call score of the fitted dose curve at least 0.9, where 1 is the maximum; inactive means score below 0.9;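 further: background control endpoint measuring basal TAL promoter reporter mRNA not a specific factor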); conditions: HepG2 Attagene cis-factorial TAL promoter reporter; actives raise or lower the signal
How it was run: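 RT-PCR plus capillary electrophoresis quantifies reporter mRNA induction in transiently transfected HepG2 cells after 24 h chemical treatment. DMSO serves as negative control and baseline for bidirectional fitting.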

[3] = ATG_TGFb_CIS: Attagene CIS-FACTORIAL HepG2 Assay for human Transforming Growth Factor (TGF) (AID 2282967; active means hit-call score of the fitted dose curve at least 0.9, where 1 is the maximum; inactive means score below 0.9); conditions: HepG2 Attagene CIS TGFb reporter, mRNA transcription; actives raise or lower the signal
How it was run: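 HepG2 cells transiently transfected with cis-promoter-driven multiple reporter units measure endogenous TF activity; reporter mRNA quantified at 24 h by RT-PCR, FAM labeling, HpaI digestion and capillary electrophoresis. Bidirectional fit vs DMSO.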

[4] = ATG_VDRE_CIS: Attagene CIS-FACTORIAL HepG2 Assay for human Vitamin D Receptor Element (VDRE) (AID 2282968; active means hit-call score of the fitted dose curve at least 0.9, where 1 is the maximum; inactive means score below 0.9); conditions: HepG2 VDRE cis-reporter transcription, actives raise or lower the signal
How it was run: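 HepG2 cells transiently transfected with cis-element reporter units, dosed 24 h; reporter mRNA measured by RT-PCR, 6-FAM labeling, HpaI digestion and capillary electrophoresis. Activity fitted bidirectionally against DMSO baseline.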

[5] = target: Nuclear receptor subfamily 1 group I member 3 (Homo sapiens) (UniProt Q14994); assay: ATG_CAR_TRANS: Attagene TRANS-FACTORIAL HepG2 Assay for human Constitutive Androstane Receptor (CAR) (AID 2282969); conditions: HepG2 Attagene TRANS-FACTORIAL CAR reporter;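 further: activators raise reporter mRNA above DMSO so AC50 marks induction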
Nuclear receptor subfamily 1 group I member 3 (Homo sapiens), sequence (Q14994 whole entry, looked up, the tested form may be a part): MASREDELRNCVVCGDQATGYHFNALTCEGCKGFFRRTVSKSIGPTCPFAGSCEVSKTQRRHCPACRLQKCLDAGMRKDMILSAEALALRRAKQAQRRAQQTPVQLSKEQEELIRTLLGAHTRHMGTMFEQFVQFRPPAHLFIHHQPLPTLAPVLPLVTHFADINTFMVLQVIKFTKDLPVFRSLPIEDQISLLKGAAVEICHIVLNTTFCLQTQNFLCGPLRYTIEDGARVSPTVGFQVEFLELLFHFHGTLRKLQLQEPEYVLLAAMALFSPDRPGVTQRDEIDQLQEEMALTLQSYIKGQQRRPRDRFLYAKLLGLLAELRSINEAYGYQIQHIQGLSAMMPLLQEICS
How it was run: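 HepG2 cells transiently transfected with multiplexed GAL4-UAS reporter units expressing chimeric NR-Gal4 proteins; compound exposure 24 h. Reporter mRNA measured by RT-PCR, 6-FAM labelling, HpaI digestion and capillary electrophoresis; gain-of-signal fitted against DMSO baseline.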

[6] = target: Steroid hormone receptor ERR1 (Homo sapiens) (UniProt P11474); assay: ATG_ERRa_TRANS: Attagene TRANS-FACTORIAL HepG2 Assay for human Estrogen-Related Receptor alpha (ERRa) (AID 2282971); conditions: HepG2 Attagene TRANS reporter, ERRa transactivation
Steroid hormone receptor ERR1 (Homo sapiens), sequence (P11474 whole entry, looked up, the tested form may be a part): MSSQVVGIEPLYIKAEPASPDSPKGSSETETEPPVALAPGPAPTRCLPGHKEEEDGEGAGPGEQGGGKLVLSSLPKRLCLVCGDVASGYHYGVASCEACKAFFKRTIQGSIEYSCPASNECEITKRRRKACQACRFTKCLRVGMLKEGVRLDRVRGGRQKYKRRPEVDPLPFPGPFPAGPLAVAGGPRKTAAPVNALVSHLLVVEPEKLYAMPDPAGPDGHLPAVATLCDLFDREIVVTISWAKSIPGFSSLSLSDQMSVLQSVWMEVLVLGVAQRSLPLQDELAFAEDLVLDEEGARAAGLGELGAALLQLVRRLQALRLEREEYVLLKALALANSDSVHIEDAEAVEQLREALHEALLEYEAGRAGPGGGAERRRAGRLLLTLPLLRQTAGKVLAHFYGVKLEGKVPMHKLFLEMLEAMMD
How it was run: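 Reporter transcripts from ERRa-Gal4 chimera activity measured in transiently transfected human HepG2 cells 24 hours after dosing, using RT-PCR with 6-FAM primer extension, HpaI digestion and capillary electrophoresis; DMSO is baseline.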

[7] = target: X-box-binding protein 1 (Homo sapiens) (UniProt P17861); assay: ATG_Xbp1_CIS: Attagene CIS-FACTORIAL HepG2 Assay for human X-box Binding Protein 1 (XBP1) (AID 2282972; active means hit-call score of the fitted dose curve at least 0.9, where 1 is the maximum; inactive means score below 0.9); conditions: HepG2 XBP1 cis-element reporter, Attagene multiplex; actives raise or lower the signal
X-box-binding protein 1 (Homo sapiens), sequence (P17861 whole entry, looked up): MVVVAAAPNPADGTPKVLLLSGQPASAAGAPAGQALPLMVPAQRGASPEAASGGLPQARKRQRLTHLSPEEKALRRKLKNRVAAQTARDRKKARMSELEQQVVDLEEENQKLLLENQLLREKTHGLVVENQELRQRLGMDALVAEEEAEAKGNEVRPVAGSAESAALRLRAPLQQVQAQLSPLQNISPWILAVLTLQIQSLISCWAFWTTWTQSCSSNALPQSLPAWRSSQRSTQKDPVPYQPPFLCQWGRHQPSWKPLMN
How it was run: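 HepG2 cells transiently transfected with cis-regulated multiple reporter transcription units; endogenous transcription factor activity measured 24 hours after chemical dosing. Reporter mRNA quantified by RT-PCR, 6-FAM primer extension, HpaI digestion and capillary electrophoresis; bidirectional fitting versus DMSO.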

[8] = ATG_Hpa5_TRANS: Attagene TRANS-FACTORIAL HepG2 Assay for human GAL4-Hpa5 Hepatocyte Transcription Factor Basal Promoter (AID 2282975); conditions: HepG2 Attagene GAL4-Hpa5 transcription reporter;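 further: hits are increases in reporter mRNA over DMSO baseline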
How it was run: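 Basal-promoter GAL4 background control within the HepG2 trans-factorial panel of transiently transfected reporter units. Reporter mRNA is measured 24 h after dosing by RT-PCR and capillary electrophoresis, fitted for gain of signal versus DMSO.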

[9] = target: Estrogen-related receptor gamma (Homo sapiens) (UniProt P62508); assay: ATG_ERRg_TRANS: Attagene TRANS-FACTORIAL HepG2 Assay for human Estrogen-Related Receptor gamma (ERRg) (AID 2282977); conditions: HepG2 Attagene TRANS reporter, ERRg transactivation;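 further: hits increase reporter signal over DMSO so potencies reflect activators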
Estrogen-related receptor gamma (Homo sapiens), sequence (P62508 whole entry, looked up, the tested form may be a part): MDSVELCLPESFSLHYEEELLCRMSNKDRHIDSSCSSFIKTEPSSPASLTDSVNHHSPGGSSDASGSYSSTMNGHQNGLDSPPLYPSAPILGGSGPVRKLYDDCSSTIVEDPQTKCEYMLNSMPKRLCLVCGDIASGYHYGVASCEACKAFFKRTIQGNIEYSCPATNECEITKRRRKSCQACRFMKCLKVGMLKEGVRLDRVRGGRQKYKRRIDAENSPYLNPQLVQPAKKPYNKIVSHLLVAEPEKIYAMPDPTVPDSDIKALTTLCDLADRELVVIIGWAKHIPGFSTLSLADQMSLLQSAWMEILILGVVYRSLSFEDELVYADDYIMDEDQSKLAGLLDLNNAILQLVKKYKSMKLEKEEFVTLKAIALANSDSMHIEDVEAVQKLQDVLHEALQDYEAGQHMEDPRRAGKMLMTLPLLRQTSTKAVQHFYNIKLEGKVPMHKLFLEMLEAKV
How it was run: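 Transient HepG2 transfectants, 24 h compound exposure, GAL4-UAS reporter mRNA by RT-PCR/6-FAM labelling/capillary electrophoresis; positive direction vs DMSO.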

[10] = target: Bile acid receptor (Homo sapiens) (UniProt Q96RI1); assay: ATG_FXR_TRANS: Attagene TRANS-FACTORIAL HepG2 Assay for Farnesoid X Receptor (FXR) (AID 2282979); conditions: HepG2 Attagene TRANS FXR-GAL4 reporter transcription;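 further: hits raise reporter mRNA above DMSO so AC50 marks FXR activation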
Bile acid receptor (Homo sapiens), sequence (Q96RI1 whole entry, looked up, the tested form may be a part): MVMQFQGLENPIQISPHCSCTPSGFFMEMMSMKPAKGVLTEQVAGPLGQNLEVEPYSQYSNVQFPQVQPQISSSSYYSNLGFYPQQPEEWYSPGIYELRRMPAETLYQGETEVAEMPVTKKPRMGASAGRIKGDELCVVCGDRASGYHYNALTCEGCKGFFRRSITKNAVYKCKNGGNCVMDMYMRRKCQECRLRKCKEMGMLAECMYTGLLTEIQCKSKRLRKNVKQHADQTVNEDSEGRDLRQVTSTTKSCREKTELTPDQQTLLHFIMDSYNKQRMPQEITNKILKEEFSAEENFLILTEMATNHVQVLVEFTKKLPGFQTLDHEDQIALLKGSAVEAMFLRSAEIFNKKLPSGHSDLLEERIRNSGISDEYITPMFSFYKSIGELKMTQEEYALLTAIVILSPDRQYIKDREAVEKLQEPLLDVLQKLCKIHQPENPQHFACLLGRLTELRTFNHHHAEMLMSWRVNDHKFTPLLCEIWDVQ
How it was run: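 Reporter transcripts from transfected HepG2 cells were measured 24 h after dosing, using RT-PCR with capillary electrophoresis of 6-FAM-labelled fragments. The read-out reflects activity of exogenous FXR-Gal4 chimera on GAL4-UAS units, with induction relative to DMSO.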

[11] = target: Oxysterols receptor LXR-alpha (Homo sapiens) (UniProt Q13133); assay: ATG_LXRa_TRANS: Attagene TRANS-FACTORIAL HepG2 Assay for human Liver X Receptor alpha (LXRa) (AID 2282980); conditions: HepG2 Attagene TRANS reporter, LXRa transactivation
Oxysterols receptor LXR-alpha (Homo sapiens), sequence (Q13133 whole entry, looked up, the tested form may be a part): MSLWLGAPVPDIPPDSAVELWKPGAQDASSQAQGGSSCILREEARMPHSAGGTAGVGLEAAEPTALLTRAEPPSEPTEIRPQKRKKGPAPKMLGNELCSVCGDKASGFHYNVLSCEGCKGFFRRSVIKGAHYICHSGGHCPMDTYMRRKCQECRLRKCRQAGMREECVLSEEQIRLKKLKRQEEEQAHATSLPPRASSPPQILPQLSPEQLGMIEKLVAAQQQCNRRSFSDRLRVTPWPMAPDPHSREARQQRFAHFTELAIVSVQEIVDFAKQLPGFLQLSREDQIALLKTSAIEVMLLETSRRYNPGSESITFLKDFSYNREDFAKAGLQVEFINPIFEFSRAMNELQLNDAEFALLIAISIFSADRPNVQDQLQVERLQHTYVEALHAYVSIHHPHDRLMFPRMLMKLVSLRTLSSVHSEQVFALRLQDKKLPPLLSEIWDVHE
How it was run: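 Chemical-induced reporter mRNA measured by RT-PCR with fluorescent labelling and capillary electrophoresis after 24 h dosing of transiently transfected HepG2 cells expressing exogenous NR-Gal4 chimeras; increases scored against DMSO baseline.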

[12] = ATG_M_06_TRANS: Attagene TRANS-FACTORIAL HepG2 Assay for M06 Transcription Factor (Internal Marker) (AID 2282983); conditions: HepG2 Attagene TRANS M06 internal marker reporter
How it was run: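 Cells: HepG2, transient multi-reporter transfection. Exposure: 24 h. Detection: RT-PCR, 6-FAM labelling, HpaI digestion (2 h, 37 °C), capillary electrophoresis. Baseline: DMSO.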

[13] = ATG_M_32_TRANS: Attagene TRANS-FACTORIAL HepG2 Assay for M32 Transcription Factor (Internal Marker) (AID 2282984); conditions: HepG2 Attagene TRANS M32 internal marker reporter
How it was run: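 HepG2 cells transiently transfected with multiple GAL4-UAS reporter transcription units, dosed for 24 hours; reporter mRNA quantified by RT-PCR, 6-FAM primer extension, HpaI digestion and capillary electrophoresis. Gain-of-signal fitted versus DMSO baseline; internal background-control marker.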

[14] = target: Glucocorticoid receptor (Homo sapiens) (UniProt P04150); assay: ATG_GR_TRANS: Attagene TRANS-FACTORIAL HepG2 Assay for human Glucocorticoid Receptor (GR) (AID 2282978); conditions: HepG2 Attagene TRANS GR reporter, mRNA transcription;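 further: activators score as hits since higher reporter transcript over DMSO is fitted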
Glucocorticoid receptor (Homo sapiens), sequence (P04150 whole entry, looked up, the tested form may be a part): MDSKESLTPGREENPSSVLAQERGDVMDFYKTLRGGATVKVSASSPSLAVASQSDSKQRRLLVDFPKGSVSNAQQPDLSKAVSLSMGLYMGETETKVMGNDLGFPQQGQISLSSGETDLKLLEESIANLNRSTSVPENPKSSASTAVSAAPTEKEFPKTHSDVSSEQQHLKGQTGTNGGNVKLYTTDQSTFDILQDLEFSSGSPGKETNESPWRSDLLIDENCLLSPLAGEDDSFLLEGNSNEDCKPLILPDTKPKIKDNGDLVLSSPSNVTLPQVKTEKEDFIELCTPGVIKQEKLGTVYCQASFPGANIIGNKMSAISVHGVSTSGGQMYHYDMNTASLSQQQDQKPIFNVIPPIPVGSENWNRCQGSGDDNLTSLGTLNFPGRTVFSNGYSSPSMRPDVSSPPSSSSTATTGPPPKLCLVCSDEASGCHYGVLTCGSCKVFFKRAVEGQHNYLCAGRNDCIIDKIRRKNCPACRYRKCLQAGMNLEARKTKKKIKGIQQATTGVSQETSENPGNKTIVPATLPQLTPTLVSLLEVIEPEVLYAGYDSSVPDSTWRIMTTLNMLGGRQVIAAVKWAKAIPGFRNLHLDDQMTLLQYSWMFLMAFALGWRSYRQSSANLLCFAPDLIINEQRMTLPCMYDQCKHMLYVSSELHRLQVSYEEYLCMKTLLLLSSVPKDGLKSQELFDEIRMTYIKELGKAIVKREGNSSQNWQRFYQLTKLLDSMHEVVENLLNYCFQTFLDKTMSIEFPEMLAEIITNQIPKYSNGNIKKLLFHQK
How it was run: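 Readout is reporter transcript from a chimeric GR-Gal4 acting on GAL4-UAS in transfected human HepG2 liver cells after 24 h exposure, quantified by RT-PCR and capillary electrophoresis. Activation fitted upward against DMSO.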

[15] = ATG_M_19_TRANS: Attagene TRANS-FACTORIAL HepG2 Assay for M19 Transcription Factor (Internal Marker) (AID 2282974); conditions: HepG2 Attagene TRANS-FACTORIAL M19 internal marker reporter
How it was run: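 Background-control readout: after 24 h chemical exposure of transfected HepG2 carrying GAL4-driven reporter units, RNA was reverse-transcribed, amplified, fluorescently labeled and sized by capillary electrophoresis; gain-of-signal fit against DMSO.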

[16] = target: Oxysterols receptor LXR-beta (Homo sapiens) (UniProt P55055); assay: ATG_LXRb_TRANS: Attagene TRANS-FACTORIAL HepG2 Assay for human Liver X Receptor beta (LXRb) (AID 2282981); conditions: HepG2 Attagene TRANS GAL4-LXRb reporter, mRNA
Oxysterols receptor LXR-beta (Homo sapiens), sequence (P55055 whole entry, looked up, the tested form may be a part): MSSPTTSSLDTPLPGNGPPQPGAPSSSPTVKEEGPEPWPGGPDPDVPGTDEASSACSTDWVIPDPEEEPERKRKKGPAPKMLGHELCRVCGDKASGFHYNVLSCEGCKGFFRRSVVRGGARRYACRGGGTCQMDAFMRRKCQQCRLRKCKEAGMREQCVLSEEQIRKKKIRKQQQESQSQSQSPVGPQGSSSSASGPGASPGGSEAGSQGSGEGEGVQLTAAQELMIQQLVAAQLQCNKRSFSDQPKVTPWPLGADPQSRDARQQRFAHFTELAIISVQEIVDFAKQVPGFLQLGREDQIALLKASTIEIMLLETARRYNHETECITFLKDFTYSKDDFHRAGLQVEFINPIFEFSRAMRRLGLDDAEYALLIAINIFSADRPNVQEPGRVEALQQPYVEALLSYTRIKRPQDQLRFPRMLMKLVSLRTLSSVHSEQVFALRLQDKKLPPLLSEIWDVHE
How it was run: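 HepG2 cells transiently transfected with multiple reporter transcription units carrying chimeric NR-Gal4 proteins acting on GAL4-UAS reporters; compound exposure 24 h. Reporter mRNA quantified by RT-PCR, 6-FAM labelling, HpaI digestion and capillary electrophoresis; gain of signal versus DMSO.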

[17] = ATG_GAL4_TRANS: Attagene TRANS-FACTORIAL HepG2 Assay for GAL4 (Internal Marker) (AID 2282976); conditions: HepG2 Attagene TRANS GAL4 internal marker reporter
How it was run: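 In transfected human HepG2 liver cells dosed 24 h, GAL4 reporter mRNA serves as a baseline marker. Detection by RT-PCR with fluorescent capillary electrophoresis, activity fitted upward relative to DMSO.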

[18] = target: Hepatocyte nuclear factor 4-alpha (Homo sapiens) (UniProt P41235); assay: ATG_HNF4a_TRANS: Attagene TRANS-FACTORIAL HepG2 Assay for human Hepatocyte Nuclear Factor 4 alpha (HNF4a) (AID 2282982); conditions: HepG2 HNF4a transactivation reporter, mRNA readout
Hepatocyte nuclear factor 4-alpha (Homo sapiens), sequence (P41235 whole entry, looked up, the tested form may be a part): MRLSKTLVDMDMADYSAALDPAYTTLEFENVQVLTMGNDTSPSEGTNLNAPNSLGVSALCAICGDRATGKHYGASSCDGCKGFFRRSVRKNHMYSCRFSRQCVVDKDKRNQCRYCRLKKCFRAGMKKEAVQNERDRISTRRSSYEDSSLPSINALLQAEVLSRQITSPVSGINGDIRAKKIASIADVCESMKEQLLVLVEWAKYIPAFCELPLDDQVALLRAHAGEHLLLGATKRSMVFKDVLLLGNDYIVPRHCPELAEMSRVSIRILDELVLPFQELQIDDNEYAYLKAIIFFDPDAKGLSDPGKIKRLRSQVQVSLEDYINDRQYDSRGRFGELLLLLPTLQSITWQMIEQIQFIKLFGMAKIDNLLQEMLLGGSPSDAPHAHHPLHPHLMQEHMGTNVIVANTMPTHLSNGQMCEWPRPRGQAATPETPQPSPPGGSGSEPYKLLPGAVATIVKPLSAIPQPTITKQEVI
How it was run: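 HepG2 cells transiently transfected with multiplexed GAL4-UAS reporter units responsive to chimeric NR-GAL4 proteins; compound exposure 24 h. Reporter mRNA quantified by RT-PCR, 6-FAM labelling, HpaI digestion and capillary electrophoresis; gain of signal versus DMSO baseline.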

[19] = target: Androgen receptor (Homo sapiens) (UniProt P10275); assay: ATG_AR_TRANS: Attagene TRANS-FACTORIAL HepG2 Assay for human Androgen Receptor (AR) (AID 2282973); conditions: HepG2 Attagene TRANS-FACTORIAL AR reporter transcription
How it was run: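 Transcriptional activity of an exogenous AR–Gal4 fusion read as GAL4-UAS reporter transcript levels in transfected human HepG2 cells after 24 h dosing. Detection via RT-PCR, 6-FAM labelling, HpaI digest and capillary electrophoresis; increase over DMSO baseline.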

[20] = target: Estrogen receptor (Homo sapiens) (UniProt P03372); assay: ATG_ERa_TRANS: Attagene TRANS-FACTORIAL HepG2 Assay for human Estrogen Receptor alpha (ERa) (AID 2282970); conditions: HepG2 Attagene TRANS ERa GAL4 reporter, mRNA
Estrogen receptor (Homo sapiens), sequence (P03372 whole entry, looked up, the tested form may be a part): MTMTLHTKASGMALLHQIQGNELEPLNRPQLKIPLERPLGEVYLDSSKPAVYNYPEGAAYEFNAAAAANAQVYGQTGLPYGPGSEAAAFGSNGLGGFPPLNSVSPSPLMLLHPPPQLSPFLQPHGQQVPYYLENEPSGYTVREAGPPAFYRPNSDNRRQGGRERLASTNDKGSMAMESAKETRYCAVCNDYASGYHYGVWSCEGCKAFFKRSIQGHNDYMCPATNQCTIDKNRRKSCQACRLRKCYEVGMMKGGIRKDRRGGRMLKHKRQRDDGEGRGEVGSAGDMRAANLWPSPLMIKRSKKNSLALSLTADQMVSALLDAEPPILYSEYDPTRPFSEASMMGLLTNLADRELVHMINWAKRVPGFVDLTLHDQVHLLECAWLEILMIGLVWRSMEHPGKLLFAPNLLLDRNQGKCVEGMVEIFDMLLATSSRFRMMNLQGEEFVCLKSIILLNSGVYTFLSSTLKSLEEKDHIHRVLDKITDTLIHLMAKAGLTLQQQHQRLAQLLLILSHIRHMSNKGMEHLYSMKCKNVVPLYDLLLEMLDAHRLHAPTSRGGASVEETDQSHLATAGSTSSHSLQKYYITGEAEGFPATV
How it was run: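 Cells: HepG2, transiently transfected. Construct: GAL4-UAS reporter units regulated by exogenous NR-Gal4 chimeras. Time: 24 h. Detection: reporter mRNA by RT-PCR, capillary electrophoresis, fluorescence. Baseline: DMSO, upward fitting.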

Measured: AC50

CC(C)C1(C)N=C(c2nc3ccccc3cc2C(=O)O)NC1=O (centres undefined)
not listed: [14] | [15] | [16] | [17] | [18] | [19] | [20]
inactive: all other assays above

CCc1nn(C)c(C(=O)NCc2ccc(C(C)(C)C)cc2)c1Cl
inactive: [1] | [2] | [3] | [5] | [6] | [8] | [9] | [14] | [12]
active: [4] 1.91 µM | [7] 0.352 µM | [11] 0.258 µM

CS/C(C)=N/OC(=O)N(C)SN(C)C(=O)O/N=C(\C)SC
inactive: [1] | [2] | [3] | [5] | [7] | [15] | [9] | [11] | [16] | [13]

CCNc1nc(Cl)nc(NC(C)C)n1
not listed: [5] | [8] | [10] | [16] | [19] | [20]
inactive: all other assays above

Cc1ccc(-c2c(Cl)nc(C#N)n2S(=O)(=O)N(C)C)cc1
inactive: [1] | [2] | [3] | [19] | [8] | [14] | [11] | [16] | [12]
active: [4] 11.9 µM | [7] 8.26 µM

Cc1c(F)c(F)c(COC(=O)C2C(/C=C(\Cl)C(F)(F)F)C2(C)C)c(F)c1F (centres undefined)
inactive: [1] | [2] | [3] | [7] | [8] | [14] | [11] | [13]
active: [4] 18 µM | [20] 50 µM

O=C(O)c1nc(Cl)ccc1Cl
inactive: [1] | [2] | [3] | [7] | [15] | [8] | [14] | [11] | [16] | [12] | [13]

CC1=C(C(=O)Nc2ccccc2)SCCO1
inactive: [1] | [2] | [3] | [4] | [20] | [6] | [7] | [9] | [10] | [12] | [13]

CC1COC(Cn2cncn2)(c2ccc(Oc3ccc(Cl)cc3)cc2Cl)O1 (centres undefined)
active: [3] 3.17 µM | [4] 3.17 µM
not listed: [5] | [15] | [16] | [17] | [18] | [19] | [20]
inactive: all other assays above

N#Cc1cc(Br)c(O)c(Br)c1
active: [7] 31.6 µM
inactive: [1] | [2] | [3] | [6] | [15] | [9] | [11]

O=C(O)COc1nc(Cl)c(Cl)cc1Cl
inactive: [1] | [2] | [3] | [4] | [7] | [12]
